In PubChem BioAssay (NCI):
“And” between values parts separate entries of the source, which are not always exact repeats. Equal values may be shown once. Compounds without any hit were thinned out: in the full panel of roughly 83,000, 20% have a hit.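 Activity criterion: percent growth below 10, measured after cells in 96-well plates were exposed to a single compound concentration for 48 hours.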 The source made the active and inactive calls.

What follows are compounds tested on TK-10 renal (assay: NCI-60 one-dose screen, 48 h (100 = growth as untreated, 0 = no growth, -100 = all killed)). Conditions: 10 µM unless noted.

Row | SMILES | growth
1 | COc1c(O)ccc(C2=Cc3ccc(O)cc3OC2)c1OC | 1.01% [100 µM] (active) and 9.04% [100 µM] (active)
2 | CCC(c1ccc(N(C)C)cc1)C1NC(=S)NC1=O (centres undefined) | 47.6% [100 µM] (inactive) and 37.5% [100 µM] (inactive)
3 | N#C/C=C1\C=CC(O)C(O)C1OC1OC(CO)C(O)C(O)C1O (centres undefined) | 97.1% [100 µM] (inactive) and 93.8% [100 µM] (inactive)
4 | Fc1ccc(Nc2nc(Cl)c3[nH]cnc3n2)cc1Cl | 48.7% [100 µM] (inactive) and -27.6% [100 µM] (active)
5 | COc1ccc(N=C(C)C(C)=Nc2ccc(OC)cc2)cc1 | 77.8% [100 µM] (inactive) and -88.6% [100 µM] (active)
6 | CC(=N/N=C/c1ccccn1)/C(C)=N/N=C(C)/C(C)=N/N=C(C)/C(C)=N/N=C(C)/C(C)=N\N=C\c1ccccn1 | 99.9% [100 µM] (inactive) and 81.3% [100 µM] (inactive)
7 | OCc1ccccc1OC1OC(CO)C(O)C(O)C1O (centres undefined) | 97.4% [100 µM] (inactive) and 97.5% [100 µM] (inactive)
8 | CC(C)(C)c1cc(C2COC(=O)COCCOCC(=O)OCCOCCO2)cc(C(C)(C)C)c1O (centres undefined) | -69.6% [100 µM] (active) and -100% [100 µM] (active)
9 | CC(C)O/N=C/c1cc(NC(=S)OC(C)C)ccc1Cl | 53.5% [100 µM] (inactive) and 36.1% [100 µM] (inactive)
10 | NC(Cc1ccc(S(=O)(=O)O)cc1)C(=O)NC(Cc1ccc(S(=O)(=O)O)cc1)C(=O)NC(Cc1ccc(S(=O)(=O)O)cc1)C(=O)NC(Cc1ccc(S(=O)(=O)O)cc1)C(=O)O (centres undefined) | 102% [100 µM] (inactive) and 111% [100 µM] (inactive)
11 | Cc1ccc(OCC2OC(n3cnc4nc(Cl)nc(Cl)c43)CC2Oc2ccc(C)cc2)cc1 (centres undefined) | 1.81% [100 µM] (active) and -100% [100 µM] (active)
12 | C[C@]12CC[C@@H]3c4ccc(OS(N)(=O)=O)cc4CC[C@H]3[C@@H]1CCC2=O | 31.9% [100 µM] (inactive) and 68.9% [100 µM] (inactive)
13 | COc1ccc2cc(CN3CCC(C4CCNCC4)CC3)ccc2c1 | -89.6% [100 µM] (active) and -100% [100 µM] (active)
14 | N/N=C(\C(=O)Nc1ccc([N+](=O)[O-])cc1)C(C1=Nc2cc([N+](=O)[O-])ccc2NC1)[N+](=O)[O-] (centres undefined) | 117% [100 µM] (inactive) and 4.46% [100 µM] (active)
15 | COC(=O)C1=CO[C@@H](OC2OC(CO)C(O)C(O)C2O)[C@H]2[C@@H](C)[C@@H](O)[C@@H](O)[C@@H]12 (some centres undefined) | 102% [100 µM] (inactive) and 98% [100 µM] (inactive)
16 | CCCCCCCCOC(=O)C12Oc3ccc(-c4ccc5c(c4O)C(O)=C4C(=O)CC(C)C(O)C4(C(=O)OCCCCCCCC)O5)c(O)c3C(O)=C1C(=O)CC(C)C2O (centres undefined) | -21.8% [100 µM] (active) and -100% [100 µM] (active)
17 | COc1cc2c(c3c1c(=O)c1ccccc1n3C)C=C([N+](=O)[O-])C(C)(C)O2 | 31.2% [100 µM] (inactive) and -98.1% [100 µM] (active)
18 | Clc1ccc(C2NN=C3c4ccccc4OCC32)cc1 (centres undefined) | 7.98% [100 µM] (active) and 5.96% [100 µM] (active)
19 | Cc1ccc2c(/C=C/c3ccc(N(C)C)cc3)ccc(C(C)C)cc1-2 | 104% [100 µM] (inactive) and -33% [100 µM] (active)
20 | COC(=O)c1ccc(NC(=O)O/N=C(\Cl)C(C)C)cc1 | -100% [100 µM] (active)
21 | COC(=O)C(=O)C(C(=O)C(=O)Nc1ccccc1C(C)=O)c1nc2ccc(C(=O)c3ccccc3)cc2[nH]c1=O (centres undefined) | 114% [100 µM] (inactive) and 17.9% [100 µM] (inactive)
22 | Cc1ccc(OC2CC(n3cnc4ncnc(Cl)c43)OC2Oc2ccc(C)cc2)cc1 (centres undefined) | 85% [100 µM] (inactive) and -100% [100 µM] (active)
23 | COc1cc(-c2nc(SC)nc3c2CCc2ccccc2-3)cc(OC)c1OC | 41.4% [100 µM] (inactive) and 11% [100 µM] (inactive)
24 | N#Cc1n[nH]n(-c2ccccc2)c1=O | 115% [100 µM] (inactive) and 107% [100 µM] (inactive)
